According to PubChem BioAssay AID2284371 (EPA ToxCast):
Inconclusive results are not listed. Calls of active or inactive are those of the source. The calls were made as follows: active = hit-call score of the fitted dose curve at least 0.9, where 1 is the maximum; inconclusive = response in the unintended direction; inactive = score below 0.9.

test: ATG_M_61_EcoTox2: Attagene TRANS-FACTORIAL EcoTox-2 HepG2 Assay for M61 Transcription Factor (Internal Marker)
Experimental: ATG_EcoTox2 is a cell-based, multiplexed assay created by modifying the existing Attagene TRANS-FACTORIAL system to include a panel of nuclear receptors from some or all the following species: human (Homo sapiens), african clawed frog (Xenopus laevis), rainbow trout (Oncorhynchus mykiss), japanese medaka (Oryzias latipes), and zebrafish (Danio rerio). The ECOTOX2-FACTORIAL format uses HepG2, a human liver cell line, with measurements taken at 24 hours after chemical dosing in a 24-well plate. ATG_M_61_EcoTox2 is one of 29 assay components calculated in the ATG_EcoTox2 assay. It is designed to make measurements of mRNA induction, a form of inducible reporter, as detected with fluorescence intensity signals by Reverse transcription polymerase chain reaction (RT-PCR) and Capillary electrophoresis technology.The assay endpoint ATG_M_61_EcoTox2 was analyzed in the positive analysis fitting direction relative to DMSO as the negative control and baseline of activity. Using a type of inducible reporter, measures of mRNA for gain-of-signal activity can be used to understand the background control at the transcription factor-level as they relate to the gene. Furthermore, this assay endpoint can be referred to as a secondary readout, because this assay has produced multiple assay endpoints where this one serves a background control function. To generalize the intended target to other relatable targets, this assay endpoint is annotated to the background measurement intended target family, where the subfamily is internal marker.
Human liver HepG2 cells are transiently transfected with multiple reporter transcription units (MRTUs) in 6-well plates using FuGene 6 reagent (Roche; 3 ml FuGene/1 mg DNA). The MRTU constructs are regulated by a cis-regulating element (promoter). Each RTU expresses a GAL4-UAS that regulates the transcription of a nearby target reporter gene sequence. A major difference between the CIS and TRANS system is that in CIS activities of endogenous TFs are measured, whereas the TRANS assay evaluates changes in activities of exogenous, chimeric NR-Gal4 proteins. […] At the end of 24 hour incubation, total RNA was isolated using TriZol reagent (Invitrogen). The isolated RNA is then reverse-transcribed using oligo(dT) primer and Mo-MLV reverse transcriptase (Invitrogen) with DNAse I (Ambion) treatment for 30 min. The one-tenth of the produced cDNA was amplified by PCR using Taq DNA polymerase (Invitrogen) and two reporter sequence-specific primers. […] The fragments were purified using Qiaquick PCR columns (Qiagen), analyzed on an ABI 3130xL genetic analyzer (Applied Biosystems) with peak positions identified by using a set of X-rhodamine (ROX)-labeled MapMarker1000 molecular weight standards (BioVentures). […]

| Compound | outcome |
| --- | --- |
| CCCCOCN(C(=O)CCl)c1c(CC)cccc1CC | inactive |
| O=P(Oc1ccccc1)(Oc1ccccc1)Oc1ccccc1 | inactive |
| O=C(O)C(F)(F)C(F)(F)C(F)(F)C(F)(F)C(F)(F)C(F)(F)C(F)(F)F | inactive |
| O=S(=O)(O)C(F)(F)C(F)(F)C(F)(F)C(F)(F)C(F)(F)C(F)(F)F | inactive |
